Out of some 360,000 compounds screened, about 16,000 (4.4%) were called active. Not shown: some 9% with an inconclusive outcome. Calls follow the shape of the dose curve; as a rule, active = well fitted inhibition curve with a large enough effect; inconclusive = small, poorly fitted or top-dose-only effect; inactive = no such curve, though single readings can be large or run the other way. Only a selection was taken, and actives are over-represented in it overall.
Molecular target: Bromodomain adjacent to zinc finger domain protein 2B (Homo sapiens) (UniProt Q9UIF8)
Assay: qHTS Assay for Inhibitors of BAZ2B; also: nearly all actives have a fitted effect of over 60% in size
Conditions: AlphaScreen BAZ2B-H3K14Ac peptide displacement; series mostly up to 114 µM; activity change, negative = inhibition: at the top concentration
In short: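 AlphaScreen displacement: compounds (up to 110uM) incubated 30 min at room temperature with a preformed 50 nM BAZ2B/50 nM biotinylated H3K14Ac peptide complex in PBS pH 7.4 with Tween-20. Donor and acceptor beads at 10 ug/mL final added, 20 min light-protected before reading.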
% is scaled to controls: 0 for no effect and ±100 for the full control effect; potency is read from the fitted curve at half-maximal effect.

Sequence of Bromodomain adjacent to zinc finger domain protein 2B (Homo sapiens) (Q9UIF8 whole entry, looked up, the tested form may be a part): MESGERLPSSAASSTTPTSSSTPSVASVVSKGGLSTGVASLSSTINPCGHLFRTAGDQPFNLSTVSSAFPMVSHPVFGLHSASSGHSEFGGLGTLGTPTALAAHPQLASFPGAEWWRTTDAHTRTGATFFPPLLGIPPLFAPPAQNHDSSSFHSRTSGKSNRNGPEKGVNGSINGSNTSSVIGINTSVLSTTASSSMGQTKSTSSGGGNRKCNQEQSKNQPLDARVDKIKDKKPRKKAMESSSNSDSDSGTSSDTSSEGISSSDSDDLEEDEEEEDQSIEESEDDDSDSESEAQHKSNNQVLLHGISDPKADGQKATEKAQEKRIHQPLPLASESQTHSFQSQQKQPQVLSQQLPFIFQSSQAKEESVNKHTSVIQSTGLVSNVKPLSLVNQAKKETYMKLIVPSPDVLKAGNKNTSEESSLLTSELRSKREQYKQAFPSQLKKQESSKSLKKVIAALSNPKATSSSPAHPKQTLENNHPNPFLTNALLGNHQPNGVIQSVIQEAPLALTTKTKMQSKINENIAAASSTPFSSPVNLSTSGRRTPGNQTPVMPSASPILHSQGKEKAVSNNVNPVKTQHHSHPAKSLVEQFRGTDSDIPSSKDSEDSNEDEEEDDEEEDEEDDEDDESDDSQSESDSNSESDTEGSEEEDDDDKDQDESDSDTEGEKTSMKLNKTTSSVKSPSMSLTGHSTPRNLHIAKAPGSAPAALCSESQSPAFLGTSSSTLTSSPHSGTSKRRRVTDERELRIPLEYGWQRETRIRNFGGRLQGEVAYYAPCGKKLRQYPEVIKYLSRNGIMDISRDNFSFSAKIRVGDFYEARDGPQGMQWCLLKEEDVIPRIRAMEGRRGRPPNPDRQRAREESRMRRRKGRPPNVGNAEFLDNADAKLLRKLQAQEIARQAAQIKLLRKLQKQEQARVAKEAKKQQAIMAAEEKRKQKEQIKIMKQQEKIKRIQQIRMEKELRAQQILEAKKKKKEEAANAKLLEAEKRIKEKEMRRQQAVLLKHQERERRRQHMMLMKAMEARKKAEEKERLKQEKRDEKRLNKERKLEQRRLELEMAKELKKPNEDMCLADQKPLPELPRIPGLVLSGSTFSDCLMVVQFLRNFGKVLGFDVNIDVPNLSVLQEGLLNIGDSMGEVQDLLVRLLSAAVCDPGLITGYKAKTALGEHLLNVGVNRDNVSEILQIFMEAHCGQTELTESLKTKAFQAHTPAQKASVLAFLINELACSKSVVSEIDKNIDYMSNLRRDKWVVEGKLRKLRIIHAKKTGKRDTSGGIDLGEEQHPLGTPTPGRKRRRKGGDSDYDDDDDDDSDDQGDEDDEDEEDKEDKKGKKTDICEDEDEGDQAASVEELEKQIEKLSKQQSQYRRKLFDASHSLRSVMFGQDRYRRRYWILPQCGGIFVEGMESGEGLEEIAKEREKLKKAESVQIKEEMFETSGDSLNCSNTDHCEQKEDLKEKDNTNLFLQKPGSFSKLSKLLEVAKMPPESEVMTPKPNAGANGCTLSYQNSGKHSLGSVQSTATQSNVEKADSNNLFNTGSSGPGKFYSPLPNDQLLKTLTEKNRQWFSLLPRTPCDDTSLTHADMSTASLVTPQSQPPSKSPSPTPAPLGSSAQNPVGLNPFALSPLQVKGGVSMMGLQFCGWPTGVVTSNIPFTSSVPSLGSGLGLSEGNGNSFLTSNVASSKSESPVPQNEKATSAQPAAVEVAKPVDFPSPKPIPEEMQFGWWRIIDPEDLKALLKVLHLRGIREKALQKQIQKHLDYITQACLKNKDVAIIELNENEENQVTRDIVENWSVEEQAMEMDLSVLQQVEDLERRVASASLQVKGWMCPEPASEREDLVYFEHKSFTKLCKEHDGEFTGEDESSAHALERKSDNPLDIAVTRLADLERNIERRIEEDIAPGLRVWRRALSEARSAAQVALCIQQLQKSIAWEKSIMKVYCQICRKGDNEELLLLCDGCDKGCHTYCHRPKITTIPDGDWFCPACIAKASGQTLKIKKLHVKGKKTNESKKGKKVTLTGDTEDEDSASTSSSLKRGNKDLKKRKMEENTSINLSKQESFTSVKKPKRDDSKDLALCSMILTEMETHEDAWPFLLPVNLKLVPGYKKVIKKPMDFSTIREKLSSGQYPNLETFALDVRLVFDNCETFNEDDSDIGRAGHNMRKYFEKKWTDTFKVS

| Structure (SMILES) | Potency | activity change, negative = inhibition |
| --- | --- | --- |
| CCC(=O)N1c2ccccc2CC1C(=O)N1CCN(c2ccccc2F)CC1 (configuration not stated) | – | -9.61% (inactive) |
| CCc1ccc(NC(=O)c2sc3nc4c(cc3c2N)CN(CC)CC4)cc1 | 35.5 µM (active) | – |
| Cc1ccc(N/C=C/C(=O)c2ccccc2)cc1C | – | -4.96% (inactive) |
| COc1ccc(S(=O)(=O)NCC(c2ccc(C)cc2)N2CCN(C)CC2)cc1OC (configuration not stated) | – | 29.4% (inactive) |
| Oc1ccccc1CN1CCN(C(c2ccccc2)c2ccccc2)CC1 | 50.1 µM (active) | – |
| O=C(N/N=C/c1c[nH]c2ccccc12)c1ccccc1O | – | 6.98% (inactive) |
| CC(Nc1ccc(-c2nc(-c3ccco3)no2)cc1[N+](=O)[O-])c1ccccc1 (configuration not stated) | 79.4 µM (active) | – |
| CN1C(=O)C(CC(N)=O)N(NC(=O)c2ccc(Cl)cc2)C1=S (configuration not stated) | – | -6.62% (inactive) |
| O=C(O)c1c(CNCc2cccc(F)c2)c2ccccc2n1Cc1ccccc1 | – | -0.857% (inactive) |
| CN1C(=O)/C(=C/c2ccco2)SC1=Nc1cccc(C(=O)O)c1 | 50.1 µM (active) | – |
| COc1cc(/C=N/O)cc(Br)c1OCc1cccc(Cl)c1 | – | 0.334% (inactive) |
| Oc1c(C(c2ccccn2)N2CCOCC2)ccc2cccnc12 (configuration not stated) | 3.16 µM (active) | – |
| NC(=O)CSc1nnc(NC(=O)c2ccc3ccccc3c2)s1 | – | 5.1% (inactive) |
| O=C(NCc1ccccc1)C1CCN(S(=O)(=O)c2ccc3[nH]c(=O)ccc3c2)CC1 | – | 7.93% (inactive) |
| COc1ccc2ccccc2c1/C=N/NC(=O)c1cc(C)[nH]n1 | – | -26% (inactive) |
| COc1ccc(Cn2c(C(=O)O)c(CNCCc3cccs3)c3ccc(OC)cc32)cc1 | – | -35.3% (inactive) |
| COc1cccc(-c2n[nH]c3c2C(c2cccc(O)c2)N(C)C3=O)c1 (configuration not stated) | – | -16% (inactive) |
| Cc1cc(=O)n(CC(=O)Nc2cccc([N+](=O)[O-])c2)c(-n2nc(C)cc2C)n1 | – | -21.5% (inactive) |
| COC(=O)[C@H]1[C@H]2C[C@H]3c4[nH]c5ccccc5c4CCN3C[C@@H]2CC[C@@H]1O | – | 0.163% (inactive) |
| O=c1c2c3c(sc2n(CCN2CCCC2)c(=O)n1Cc1ccccc1)CCCCC3 | 89.1 µM (active) | – |
| COc1ccccc1Nc1nc(N)nc(N)c1S(=O)(=O)c1ccccc1 | – | -19.9% (inactive) |
| O=C(O)c1ccc(-n2cccc2)cc1O | 56.2 µM (active) | – |
| Cc1ccc(NC(=O)CSc2cccc3cccnc23)c(C)c1 | – | -21.6% (inactive) |
| CN(C)/N=C/c1cc(Cl)cc([N+](=O)[O-])c1O | 44.7 µM (active) | – |
| CCOCCCNC(=O)c1ccc2nc(CCc3ccccc3)oc2c1 | – | -0.408% (inactive) |
| CCN(CC)CCOc1ccc2c(c1)C(=NNC(=O)c1ccccn1)c1cc(OCCN(CC)CC)ccc1-2 | 20 µM (active) | – |

| Structure (SMILES) | Potency | activity change, negative = inhibition |
| --- | --- | --- |
| CCOC(=O)c1c(NC(=O)/C(C#N)=C/c2ccccc2)sc2c1CCC2 | – | -2.86% (inactive) |
| Cc1ccc(OCCn2c(CNc3ccccc3C)nc3ccccc32)cc1 | – | -26.1% (inactive) |
| Cc1nn(Cc2ccccc2)c(C)c1C(=O)NCCN1C(=O)S/C(=C\c2ccc(F)cc2)C1=O | – | 16.3% (inactive) |
| COc1ccc(N2CCN(C(=O)c3c(C)oc4nc(C)nc(N5CCCC5)c34)CC2)cc1 | – | 4.5% [at 57.1 µM] (inactive) |
| CC(C)(C)c1ccc(OC2=CS(=O)(=O)c3ccccc32)cc1 | – | 3.61% (inactive) |
| CCS(=O)(=O)C1=NSC2=NC(=O)/C(=C\c3ccc(OS(=O)(=O)c4ccccc4)cc3)C(=N)N21 | 56.2 µM (active) | – |
| CCN(CC)c1cc(NC2CCCCC2)c2c3c(onc13)-c1ccccc1C2=O | 3.55 µM (active) | – |
| Cc1ccccc1NC(=O)c1cc(S(=O)(=O)Nc2cccc(C(=O)O)c2)ccc1Cl | – | -0.0282% (inactive) |
| CN(c1cccc(NC(=O)Nc2ccc(Cl)cc2)c1)S(C)(=O)=O | – | 9.77% [at 57.1 µM] (inactive) |
| O=C(NCCc1c[nH]c2ccccc12)c1cccc(Br)c1 | – | -24.7% (inactive) |
| O=C(Nc1ccccc1)O/N=C1\CCCCC1c1ccc([N+](=O)[O-])cc1[N+](=O)[O-] (configuration not stated) | – | -10.1% (inactive) |
| O=C(NCCc1ccc(Cl)cc1)c1ccc2c(c1)N(Cc1ccc(F)cc1)C(=O)CS2 | – | -2.79% (inactive) |
| CC(C)C(=O)Nc1nc2c(s1)CC(C(C)(C)C)CC2 (configuration not stated) | – | 1.19% (inactive) |
| COc1ccc(N2CCN(Cc3ccc(Br)s3)CC2)cc1 | 17.8 µM (active) | – |
| COc1ccc(CNC(=O)CSc2nc3ccccc3nc2Cc2ccccc2)cc1 | – | 3.24% (inactive) |
| Cc1nc(Nc2ccc3c(c2)OCCO3)c2nnn(Cc3ccccc3Cl)c2n1 | – | -6.54% (inactive) |
| Cc1nnc(N/N=C/C2CC=CCC2)[nH]c1=O (configuration not stated) | – | -7.79% (inactive) |
| O=C(Nc1ccc(Oc2ccccc2)cc1)C1CCN(S(=O)(=O)c2ccc(Cl)cc2)CC1 | – | -2.4% (inactive) |
| CCC(=O)Nc1ccc2nc(SCC(=O)N3CCc4ccccc43)sc2c1 | – | -26.5% (inactive) |
| CCc1ccc2oc(-c3ccc(C)c(NC(=O)/C=C/c4ccco4)c3)nc2c1 | – | -12.5% (inactive) |
| CCOC(=O)C1CCN(c2ccc(C(=O)O)cc2[N+](=O)[O-])CC1 | – | 4.06% (inactive) |
| Cc1cccc(NC(=O)c2ccc3nc(C(C)C)oc3c2)c1C | – | 27.1% (inactive) |
| Cc1cc(C)nc(N/N=C/c2ccc([N+](=O)[O-])o2)n1 | – | -25.2% (inactive) |
| CN1CCN(CC(=O)Nc2cccc([N+](=O)[O-])c2)CC1 | – | 6.3% (inactive) |
| Cc1cccc(-c2nnc(SCC(=O)N3CCCc4ccccc43)o2)c1 | – | 2.41% (inactive) |
| CCCCC(=O)OC1=CN(Cc2ccccc2)S(=O)(=O)c2ccccc21 | – | 10.3% (inactive) |

— PubChem BioAssay AID504333 (National Center for Advancing Translational Sciences (NCATS), 2011)
